Each structure is given as a SMILES string. Where a name gives a salt, the structure may show the parent alone.
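Further: immunostained co-cultures imaged by high-content microscopy, Z-score per plate against mean and SD of 0.1% DMSO wells, compounds added on differentiation day 18, analysed day 21.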

The subject of this assay is hN + hpA co-culture (H1 iNGN2 human neurons + human primary astrocytes). Kind of assay: presynaptic density (SYNAPSIN1 puncta per MAP2 neurite area), Z-score vs DMSO controls; higher = more presynaptic puncta (synapse-promoting). To be noted: 3 µM; 72 h.
With `Cc1nc2c(-c3cnc(N)nc3)nc(N3CCOCC3)nc2n1C(C)C`, the “presynaptic density (Z-score)” value turned out to be 1.07. Turning to `C#CCN[C@@H]1CCc2ccccc21` [Rasagiline Mesylate], the “presynaptic density (Z-score)” value worked out at 0.0894. As for `NC(=O)c1cccc(-c2cc(Nc3ccc(OC(F)(F)F)cc3)ncn2)c1`, the figure is -1.31.

Source of the values: the supplement of paper PMC10121225.
